Structures are written as SMILES. “And” between values parts separate entries of the source, which are not always exact repeats. Equal values may be shown once. The source made the active and inactive calls.

Assay [1] concerns Plasmodium falciparum Sir2 (PF13_0152, Sir2A). The assay can be described thus: pfSir2 binders on small-molecule microarrays, primary screen, biochemical, small-molecule microarray, 635 nm fluorescence (AID 1098).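 Note: score merges spot fluorescence intensity with its signal-to-noise ratio.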 The settings on record: small-molecule microarray binding, fluorescence 635 nm; higher = more signal.
A short description of assay [2]: small-molecule microarray binders of probe aDKK1, primary screen, biochemical, biotinylated probe, 635/667 nm fluorescence (AID 1099).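 Note: score merges 667nm spot fluorescence with signal to noise across triplicate slides.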 The conditions noted are these: higher = more signal.
A short description of assay [3]: small-molecule microarray binders of probe aCHRDL2, primary screen, biochemical, biotinylated probe, 635/667 nm fluorescence (AID 1100). The settings on record: higher = more signal.
Assay [4] can be described thus: splicing luciferase reporter signal modulators, primary screen, spliceosome inhibition project, cell-based, HEK293, splice +/- reporter (AID 1101).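 Note: HEK293 cells carrying a splicing-competent luciferase reporter gene; test concentration not given here.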 The conditions noted are these: luminescence, 24 h, higher = more signal, called active from +8 up or from −8 down. For orientation: A reporter such as luciferase makes a cellular process visible.
The target of assay [5] is Fibroblast growth factor 10 (Homo sapiens) (UniProt O15520). The assay can be described thus: FGF10 binders on small-molecule microarrays, primary screen, biochemical, small-molecule microarray, 635 nm fluorescence (AID 1102). The conditions noted are these: FGF10 binding, fluorescence 635 nm, higher = more signal.
The subject of assay [6] is glycogen synthase kinase-3 (GSK3A per assay name; protocol says GSK3B). The assay can be described thus: GSK3 binders on small-molecule microarrays, primary screen, biochemical, small-molecule microarray, 635 nm fluorescence, GSK3A (AID 1103). Note: the record names both GSK3A and GSK3B. The conditions noted are these: small-molecule microarray binding, fluorescence 635 nm; higher = more signal.
Assay [7] has as its target Epidermal growth factor receptor (Homo sapiens) (UniProt P00533). Put plainly: EGFR binders on small-molecule microarrays, primary screen, biochemical, small-molecule microarray, 635 nm fluorescence (AID 1104).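 Note: score merges 667 nm emission intensity with spot signal to noise over triplicate slides.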 The settings on record: EGFR binding, higher = more signal.
For assay [8], the target named is Follistatin-related protein 3 (Homo sapiens) (UniProt O95633). Put plainly: FSTL3 binders on small-molecule microarrays, primary screen, biochemical, small-molecule microarray, 635 nm fluorescence (AID 1105).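 Note: score merges emission near 667 nm and signal to noise per printed spot across three slides.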 The conditions noted are these: FSTL3 binding, higher = more signal.
The target in assay [9] is Dickkopf-related protein 1 (Homo sapiens) (UniProt O94907). Put plainly: DKK1 binders on small-molecule microarrays, primary screen, biochemical, small-molecule microarray, 635 nm fluorescence scan (AID 1106).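 Note: score merges emission near 667 nm with signal to noise over three replicate slides.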 The conditions noted are these: DKK1 binding, higher = more signal.
For assay [10], the system named is Inhibin beta A chain (activin A). The assay can be described thus: INHBA (activin A) binders on microarrays, primary screen, biochemical, small-molecule microarray, 635 nm fluorescence scan (AID 1107).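 Note: mouse activin A protein probed at 4.33 µg/mL on printed slides; score merges bound-protein fluorescence near 667 nm with spot signal-to-noise.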 The conditions noted are these: small-molecule microarray binding, higher = more signal.
The subject of assay [11] is Human papillomavirus type 1a protein E7 (residues 44-93). The assay can be described thus: HPV1a E7 fragment binders on microarrays, primary screen, biochemical, small-molecule microarray, residues 44-93, 635 nm fluorescence (AID 1108).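 Note: E7 fragment applied at 1 µg/mL in TBST for 1 h at 4 C; score combines spot fluorescence with its signal to noise ratio.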 The conditions noted are these: small-molecule microarray binding, fluorescence 635 nm; higher = more signal.
The nature of assay [12]: modulators of HCV replicon luciferase signal, primary screen, HCV replication inhibitor project, Huh7 cells, luciferase reporter (AID 1109).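 Note: huh7 hepatoma cells harbouring a luciferase neomycin HCV replicon reporter; luciferase luminescence as measure of HCV replicon replication; test concentration not given here.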 The settings on record: 48 h, higher = more signal. On the technique in general: In antiviral work, replicon cells carry a viral genome segment that copies itself.
The target in assay [13] is Left-right determination factor 2 (Homo sapiens) (UniProt O00292). The assay can be described thus: LEFTY2 binders on small-molecule microarrays, primary screen, biochemical, small-molecule microarray, 635 nm fluorescence scan (AID 1110). The conditions noted are these: LEFTY2 binding, higher = more signal.
Assay [14] concerns the target Calmodulin-1 (Homo sapiens) (UniProt P0DP23). The assay can be described thus: CALM1 binders on microarrays, EGTA buffer, profiling panel, biochemical, small-molecule microarray, Cy5-labelled CALM1 (AID 1111).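 Note: labelled calmodulin applied in Tris saline Tween buffer holding calcium plus EGTA and DTT.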 The settings on record: Cy5-CALM1 binding fluorescence, higher = more signal.
Assay [15] shares this target. Put plainly: calcium-bound CALM1 binders on microarrays, profiling panel, artefact control for SMM control-protein annotation, biochemical, small-molecule microarray, Cy5-labelled CALM1, plus calcium (AID 1112).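 Note: score merges spot fluorescence with signal to noise from triplicate slides.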 The conditions noted are these: Cy5-CALM1 binding fluorescence, higher = more signal.
Assay [16] in a line: small-molecule microarray binders of probe aWnt5a, primary screen, biochemical, biotinylated probe, 635/667 nm fluorescence (AID 1113).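 Note: score merges 667 nm fluorescence intensity with signal-to-noise per printed feature.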 The settings on record: higher = more signal.
Assay [17] in a line: small-molecule microarray binders of probe aShh, primary screen, biochemical, biotinylated probe, 635/667 nm fluorescence (AID 1114).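 Note: probe is biotin-labelled aShh protein from a stem cell growth factor screen; measures binding of labelled protein to compounds printed on the slide; score merges feature fluorescence at 667 nm with signal-to-noise.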 The settings on record: higher = more signal.
Assay [18] in a line: small-molecule microarray binders of probe aNog, primary screen, biochemical, biotinylated probe, 635/667 nm fluorescence (AID 1115).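 Note: probe is biotinylated aNog protein used at 0.15 µg/mL for 1 h at 4 C; z-score combines 667 nm fluorescence of each spot with its signal to noise.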 The settings on record: higher = more signal.
Assay [19] addresses Torsin-1A-interacting protein 1 (Homo sapiens) (UniProt Q5JTV8). Put plainly: LAP1 binders from COS7 cell lysate, primary screen, small-molecule microarray, 635/667 nm fluorescence (AID 1116). The settings on record: COS7-hLAP1 lysate binding, 635 nm fluorescence, higher = more signal.
Assay [20] concerns the target Alpha-bungarotoxin (Bungarus multicinctus) (UniProt P60615). The assay can be described thus: alpha-bungarotoxin binders on microarray, profiling panel, artefact control for SMM control protein annotation, biochemical, small-molecule microarray, Alexa647 label, 635/667 nm fluorescence (AID 1117). The settings on record: alpha-BTX-A647 binding fluorescence, higher = more signal.

Dickkopf-related protein 1 (Homo sapiens), sequence (O94907 whole entry, looked up): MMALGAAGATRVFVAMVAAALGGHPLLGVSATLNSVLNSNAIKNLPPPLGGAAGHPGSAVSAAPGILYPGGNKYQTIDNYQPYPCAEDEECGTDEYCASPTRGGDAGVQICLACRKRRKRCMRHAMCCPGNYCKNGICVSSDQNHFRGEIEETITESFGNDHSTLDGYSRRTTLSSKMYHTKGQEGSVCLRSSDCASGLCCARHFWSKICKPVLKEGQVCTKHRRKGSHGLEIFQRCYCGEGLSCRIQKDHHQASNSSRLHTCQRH
Follistatin-related protein 3 (Homo sapiens), sequence (O95633 whole entry, looked up): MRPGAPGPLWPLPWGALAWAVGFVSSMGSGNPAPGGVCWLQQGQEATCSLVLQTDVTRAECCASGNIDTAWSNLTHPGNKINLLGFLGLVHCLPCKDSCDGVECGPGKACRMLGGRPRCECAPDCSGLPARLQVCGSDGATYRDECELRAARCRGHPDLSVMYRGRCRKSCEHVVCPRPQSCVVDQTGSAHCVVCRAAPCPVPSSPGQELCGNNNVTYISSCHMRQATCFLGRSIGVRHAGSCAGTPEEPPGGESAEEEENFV
Torsin-1A-interacting protein 1 (Homo sapiens), sequence (Q5JTV8 whole entry, looked up): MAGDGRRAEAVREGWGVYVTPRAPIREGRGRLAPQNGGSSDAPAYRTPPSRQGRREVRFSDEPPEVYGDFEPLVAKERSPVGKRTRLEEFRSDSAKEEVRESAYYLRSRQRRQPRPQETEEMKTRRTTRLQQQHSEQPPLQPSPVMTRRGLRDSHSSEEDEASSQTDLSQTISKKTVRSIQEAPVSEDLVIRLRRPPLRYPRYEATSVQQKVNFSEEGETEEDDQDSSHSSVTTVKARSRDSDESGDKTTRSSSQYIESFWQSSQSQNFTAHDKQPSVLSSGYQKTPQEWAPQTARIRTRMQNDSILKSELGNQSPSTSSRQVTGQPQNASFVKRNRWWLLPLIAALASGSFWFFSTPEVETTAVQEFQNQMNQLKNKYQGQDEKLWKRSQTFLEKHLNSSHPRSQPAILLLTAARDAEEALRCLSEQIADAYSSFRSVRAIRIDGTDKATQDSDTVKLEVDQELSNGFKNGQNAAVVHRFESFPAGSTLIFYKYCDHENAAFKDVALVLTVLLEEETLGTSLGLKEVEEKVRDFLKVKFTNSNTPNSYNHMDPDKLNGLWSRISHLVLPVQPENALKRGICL
Fibroblast growth factor 10 (Homo sapiens), sequence (O15520 whole entry, looked up): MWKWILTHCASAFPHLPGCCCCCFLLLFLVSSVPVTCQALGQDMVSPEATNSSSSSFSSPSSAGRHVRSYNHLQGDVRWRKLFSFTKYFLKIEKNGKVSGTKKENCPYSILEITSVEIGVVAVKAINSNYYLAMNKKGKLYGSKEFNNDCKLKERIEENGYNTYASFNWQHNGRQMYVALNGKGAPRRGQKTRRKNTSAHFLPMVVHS
Alpha-bungarotoxin (Bungarus multicinctus), sequence (P60615 whole entry, looked up): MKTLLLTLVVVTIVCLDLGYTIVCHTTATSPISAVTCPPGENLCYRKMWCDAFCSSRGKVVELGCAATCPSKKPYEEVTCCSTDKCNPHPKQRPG
Epidermal growth factor receptor (Homo sapiens), sequence (P00533 whole entry, looked up): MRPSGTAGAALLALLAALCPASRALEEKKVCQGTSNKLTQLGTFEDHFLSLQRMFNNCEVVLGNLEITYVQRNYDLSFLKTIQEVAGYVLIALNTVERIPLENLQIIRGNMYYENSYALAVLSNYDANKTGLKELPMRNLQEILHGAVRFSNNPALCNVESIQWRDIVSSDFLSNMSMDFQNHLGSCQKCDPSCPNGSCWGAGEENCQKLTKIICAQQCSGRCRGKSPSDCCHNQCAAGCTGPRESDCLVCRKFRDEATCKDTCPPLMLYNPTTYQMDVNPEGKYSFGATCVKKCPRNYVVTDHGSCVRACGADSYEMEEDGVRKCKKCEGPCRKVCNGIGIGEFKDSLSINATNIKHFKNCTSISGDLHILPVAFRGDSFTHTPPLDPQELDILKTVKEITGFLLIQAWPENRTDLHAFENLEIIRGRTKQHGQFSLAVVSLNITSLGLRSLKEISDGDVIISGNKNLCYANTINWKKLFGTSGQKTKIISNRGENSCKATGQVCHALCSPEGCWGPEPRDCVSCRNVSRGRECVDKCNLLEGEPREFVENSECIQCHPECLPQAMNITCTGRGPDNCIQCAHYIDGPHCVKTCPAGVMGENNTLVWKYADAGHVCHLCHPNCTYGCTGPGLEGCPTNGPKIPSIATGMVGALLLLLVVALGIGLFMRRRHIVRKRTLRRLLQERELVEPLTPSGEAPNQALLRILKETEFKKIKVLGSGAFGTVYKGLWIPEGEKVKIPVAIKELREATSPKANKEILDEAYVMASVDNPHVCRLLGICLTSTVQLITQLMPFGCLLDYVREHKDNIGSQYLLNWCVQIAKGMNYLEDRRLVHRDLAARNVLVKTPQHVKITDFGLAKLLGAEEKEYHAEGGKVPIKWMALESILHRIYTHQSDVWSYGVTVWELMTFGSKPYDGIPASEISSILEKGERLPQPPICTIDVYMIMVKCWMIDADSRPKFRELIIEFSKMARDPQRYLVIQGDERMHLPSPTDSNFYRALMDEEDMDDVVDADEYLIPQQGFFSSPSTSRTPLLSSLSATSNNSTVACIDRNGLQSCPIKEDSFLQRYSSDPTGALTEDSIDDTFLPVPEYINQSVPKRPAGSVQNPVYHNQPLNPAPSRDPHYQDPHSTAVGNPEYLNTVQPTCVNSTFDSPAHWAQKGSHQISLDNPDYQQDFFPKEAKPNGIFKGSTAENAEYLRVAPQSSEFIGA
Left-right determination factor 2 (Homo sapiens), sequence (O00292 whole entry, looked up): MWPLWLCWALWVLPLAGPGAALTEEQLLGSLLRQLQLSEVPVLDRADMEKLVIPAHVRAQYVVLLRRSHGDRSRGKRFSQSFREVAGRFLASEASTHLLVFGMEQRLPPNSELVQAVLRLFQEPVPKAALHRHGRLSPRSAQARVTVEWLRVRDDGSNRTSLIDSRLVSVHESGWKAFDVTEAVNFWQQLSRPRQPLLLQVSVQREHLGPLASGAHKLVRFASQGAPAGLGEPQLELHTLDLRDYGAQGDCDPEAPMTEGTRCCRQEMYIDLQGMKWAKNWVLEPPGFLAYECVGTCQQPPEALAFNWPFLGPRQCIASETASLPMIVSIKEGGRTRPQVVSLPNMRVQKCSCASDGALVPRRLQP

For `C=C[C@H](C)[C@@H](O)c1ccc(OCCO)cc1`, the composite z-score is 1.19 and -0.0088 in assay [1]; 0.892 and -0.0695 in [2]; 0.689 and 0.639 in [3]; -1.09 and -0.675 in assay [5]; -0.914 and -0.622 in [6]; -1.51 and -0.966 in assay [7]. Besides, the composite z-score in [8] is -1.35 and -0.796; in assay [9], -1.05 and -0.262; in assay [10] it was -1.03 and -0.831; in assay [11] it was -1.92 and -0.467; in assay [13], -1.11 and -1.45; in assay [14] it was -0.827 and -0.366. Moreover, the composite z-score in assay [15] was 0.717 and 0.1; in [16], -0.261 and -0.252; in [17], -0.289 and 0.0639; in assay [18], -0.194 and -0.381; in assay [19] it was -0.998 and 0.225; in assay [20], -1.12 and -0.0745. Further, the z-score in assay [4] was -0.636 (inactive) and -0.215 (inactive); in assay [12] it was 0.15 and 0.616.
On to `C=CCN(C(=O)C1N(C(C)(C)CO)C(=O)C2C(C(=O)O)C3C=CC21O3)c1ccc(OC)cc1` (stereo not given), for which the composite z-score in assay [1] is -0.138 and 0.012; in [2], 0.0931 and -0.0192; in assay [3], 1.23 and 1.02; in assay [5], -0.966 and -2.03; in assay [6], -0.751 and -1.28; in [7] it was -1.84 and -1.43. For the same molecule, the composite z-score is -2.02 and -2.33 in [8]; -4.14 and -3.71 in assay [9]; -1.01 and -5.89 in assay [10]; -0.391 and -1.24 in assay [11]; -2 and -4.13 in [13]; -0.547 and -0.928 in assay [14]. The composite z-score is 0.455 and -0.116 in assay [15]; -0.256 and -0.116 in assay [16]; 0.0611 and -0.283 in assay [17]; 0.265 and -0.0827 in [18]; 1.86 and -0.125 in assay [19]; -2.34 and -2.48 in assay [20]. In addition, the z-score in assay [4] was -1.01 (inactive) and 0.0922 (inactive); in assay [12], 1.82 and -0.0108.
With `C=CC[C@H](O)c1ccc(OCCO)cc1`, the composite z-score in [1] was 0.142 and -0.925; in [2], 0.203 and -0.308; in assay [3] it was 0.777 and 0.484; in assay [5], -0.603 and -0.328; in assay [6] it was -0.92 and -2.17; in assay [7] it was -0.883 and -0.455. Also, the composite z-score in assay [8] was -0.382 and -0.0904; in [9] it was -1.06 and -0.251; in assay [10], 0.149 and 0.677; in assay [11] it was -0.664 and -3.44; in assay [13], -0.774 and -0.827; in assay [14] it was -1.14 and -0.814. For the same molecule, the composite z-score in assay [15] is 0.237 and 0.234; in [16] it was -0.176 and -0.139; in assay [17], -0.221 and -0.288; in assay [18], -0.0144 and 0.419; in [19], -0.24 and -1.3; in assay [20] it was 2.4 and -0.101. Moreover, the z-score in assay [4] is 0.296 (inactive) and 2.7 (inactive); in assay [12], -0.921 and 0.924.
For the molecule `C=CCN(Cc1ccccc1)C(=O)C1N(c2c(Cl)cccc2CO)C(=O)C2C(C(=O)O)C3C=CC21O3` (stereo not given), the composite z-score is -1.57 and -0.0019 in [1]; 0.059 and 0.175 in assay [2]; 0.845 and 1.19 in [3]; -0.944 and -1.32 in assay [5]; -1.84 and -1.45 in assay [6]; -1.91 and -1.77 in assay [7]. Further, the composite z-score in assay [8] is -1.61 and -2.46; in assay [9], -2.28 and -1.9; in assay [10] it was -0.934 and -2.5; in assay [11] it was -2.6 and -0.99; in assay [13] it was -3.36 and -2.65; in assay [14], -0.998 and -0.846. Further, the composite z-score in assay [15] is 0.686 and 0.031; in [16], -0.215 and -0.291; in [17], -0.221 and -0.0866; in assay [18], -0.261 and -0.281; in assay [19], -0.74 and -0.831; in [20], -2.7 and -1.89. Besides, the z-score was -2.02 (inactive) and -0.804 (inactive) in assay [4]; -0.431 and -0.961 in assay [12].
Turning to `C[C@@H]1CC[C@@H](C(=O)O)N[C@H]1c1ccc(-c2ccco2)cc1`, the composite z-score was 1.04 in [1]; -0.187 in assay [2]; -0.826 in assay [3]; 0.614 in assay [5]; 0.722 in assay [6]; 0.946 in [7]. For the same molecule, the composite z-score in assay [8] was 1.44; in [9], 0.951; in assay [10] it was 0.805; in assay [11], -1.68; in assay [13], 0.88; in assay [14] it was -0.547. For the same molecule, the composite z-score in assay [15] was -1.3; in assay [16], -0.096; in assay [17], -0.299; in [18], 0.0023; in assay [19], 0.195; in [20], 0.0848. In addition, the z-score in [4] is 0.0295 (inactive); in assay [12], -0.305.
On to `Cc1cc2c(nc1C)CCCN2CC(C)ON=C[C@@H](C)[C@H](OCc1ccccc1)C(C)C` (stereo not given in full), for which the composite z-score was -0.146 in assay [1]; -0.14 in assay [2]; -0.499 in assay [3]; -0.375 in [5]; -0.857 in [6]; 0.0333 in [7]. The composite z-score is -0.0161 in assay [8]; 0.227 in assay [9]; 0.622 in assay [10]; -1.88 in assay [11]; 0.339 in assay [13]; -0.398 in assay [14]. The composite z-score in [15] is -0.304; in assay [16], -0.0125; in assay [17] it was -0.0035; in assay [18] it was 0.0811; in assay [19], -0.0342; in assay [20], -0.0161. For the same molecule, the z-score was 0.332 (inactive) in assay [4] and -1.26 in [12].
